In the supplement of paper PMC12494721:
Counter-ions that a name gives are not always drawn.

Tests used:
Settings in all cases: incubation time: 27 h, anaerobic, 37 °C;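 for the amine columns active = adjusted P below 0.05 in both replicates with a change the same way and a mean fold change under 0.8 or over 1.25; inactive = the rest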
[1] = test system: Clostridium sporogenes DSM 1664; assay: growth (OD595) fold change vs plate DMSO controls (fold change (ratio)); higher = more growth
Method in brief: (§1)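 Each value is the mean of 2 biological replicates, and fold changes above 1.5 were set to NA. The underlying readings were taken at 595 nm from shaken anaerobic mGAM cultures in 96-well plates after 27 h at 37 °C. They were blank-subtracted, corrected for compound background using 20 µM compound solutions in water, and converted to OD with a calibration factor of 5. Growth is the fold change relative to the median of the plate DMSO controls.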

[2] = test system: Escherichia coli IAI1; assay: as above
Method in brief: as §1

[3] = test system: Klebsiella aerogenes DSM 30053; assay: as above
Method in brief: as §1

[4] = test system: Ruminococcus gnavus DSM 108212; assay: as above
Method in brief: as §1

[5] = test system: Klebsiella aerogenes DSM 30053; assay: fold change of Histamine concentration vs plate DMSO controls (fold change (ratio)); higher = more amine produced, active = hit call of the paper (significant change in both replicates, either direction)
Method in brief: (§2)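 Anaerobic mGAM cultures of four gut bacterial strains were grown at 37 °C for 27 h in 80 µL wells, starting at OD 0.1 before 1:1 dilution. Compounds were at 20 µM final (sweeteners 50 µM). Whole cultures were extracted with cold acetonitrile/methanol containing 0.1% formic acid and centrifuged. Amines were quantified by LC–triple-quadrupole MS (dynamic MRM) against external calibration curves and drift-corrected within batch. Each value is the fold change versus plate DMSO controls, averaged over 2 biological replicates.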

[6] = test system: Clostridium sporogenes DSM 1664; assay: fold change of Tryptamine concentration vs plate DMSO controls (fold change (ratio)); higher = more amine produced, active = hit call of the paper (significant change in both replicates, either direction)
Method in brief: as §2

[7] = test system: Ruminococcus gnavus DSM 108212; assay: as above
Method in brief: as §2

[8] = test system: Escherichia coli IAI1; assay: fold change of Putrescine concentration vs plate DMSO controls (fold change (ratio)); higher = more amine produced, active = hit call of the paper (significant change in both replicates, either direction)
Method in brief: as §2

[9] = test system: Klebsiella aerogenes DSM 30053; assay: as above
Method in brief: as §2

[10] = test system: Escherichia coli IAI1; assay: fold change of Cadaverine concentration vs plate DMSO controls (fold change (ratio)); higher = more amine produced, active = hit call of the paper (significant change in both replicates, either direction)
Method in brief: as §2

[11] = test system: Klebsiella aerogenes DSM 30053; assay: as above
Method in brief: as §2

[12] = test system: Ruminococcus gnavus DSM 108212; assay: fold change of 2-Phenylethylamine concentration vs plate DMSO controls (fold change (ratio)); higher = more amine produced, active = hit call of the paper (significant change in both replicates, either direction)
Method in brief: as §2

| Structure (SMILES) | growth [1] | growth [2] | growth [3] | growth [4] | fold change of Histamine concentration [5] | fold change of Tryptamine concentration [6] | fold change of Tryptamine concentration [7] | fold change of Putrescine concentration [8] | fold change of Putrescine concentration [9] | fold change of Cadaverine concentration [10] | fold change of Cadaverine concentration [11] | fold change of 2-Phenylethylamine concentration [12] |
| --- | --- | --- | --- | --- | --- | --- | --- | --- | --- | --- | --- | --- |
| COc1ccccc1OCC(O)CO (stereo not given) [Guaifenesin] (20 µM) | 1.09 | 0.954 | 0.98 | 1.03 | 1.05 (inactive) | 1.04 (inactive) | 1.05 (inactive) | 1.04 (inactive) | 1.01 (inactive) | 0.991 (inactive) | 0.988 (inactive) | 1.1 (inactive) |
| Nc1nnc(-c2cccc(Cl)c2Cl)c(N)n1 [Lamotrigine] (20 µM) | 0.937 | 0.978 | 0.986 | 0.963 | 0.977 (inactive) | 1.03 (inactive) | 1.04 (inactive) | 0.946 (inactive) | 1.02 (inactive) | 1.23 (inactive) | 0.989 (inactive) | 1.06 (inactive) |
| O=C(O)C1CSCN1 (stereo not given) [Timonacic] (20 µM) | 0.827 | 1.02 | 1 | 0.956 | 0.992 (inactive) | 1 (inactive) | 1.02 (inactive) | 1.04 (inactive) | 1.01 (inactive) | 1 (inactive) | 1 (inactive) | 0.998 (inactive) |
| CCC1(C)CC(=O)NC1=O (stereo not given) [Ethosuximide] (20 µM) | 0.953 | 1 | 1.07 | 0.928 | 0.991 (inactive) | 1.07 (inactive) | 0.992 (inactive) | 1 (inactive) | 0.995 (inactive) | 0.995 (inactive) | 1.03 (inactive) | 1.02 (inactive) |
| Cc1cc(CC(=O)O)n(C)c1C(=O)c1ccc(Cl)cc1 [Zomepirac sodium salt] (20 µM) | 1.21 | 0.969 | 0.981 | 1.13 | 1.05 (inactive) | 0.971 (inactive) | 0.972 (inactive) | 1.04 (inactive) | 1.01 (inactive) | 1.01 (inactive) | 0.984 (inactive) | 0.968 (inactive) |
| CC(C)(S)C(N)C(=O)O (racemic) [D,L-Penicillamine] (20 µM) | 1.05 | 1.08 | 1.02 | 0.873 | 0.909 (inactive) | 0.993 (inactive) | 0.968 (inactive) | 0.99 (inactive) | 0.954 (inactive) | 1 (inactive) | 0.974 (inactive) | 0.956 (inactive) |
| Cc1c(NC(=O)c2cccnc2)c(=O)n(-c2ccccc2)n1C [Nifenazone] (20 µM) | 0.595 | 0.988 | 1.03 | 0.857 | 0.926 (inactive) | 0.135 (active) | 1.02 (inactive) | 0.723 (active) | 0.978 (inactive) | 0.865 (inactive) | 1 (inactive) | 1.03 (inactive) |
| CC1=C(C)C(=O)C(C(CCCCCC(=O)O)c2ccccc2)=C(C)C1=O (stereo not given) [Seratrodast] (20 µM) | 0.927 | 0.998 | 1 | 0.979 | 1 (inactive) | 1.01 (inactive) | 0.908 (inactive) | 1.05 (inactive) | 1.02 (inactive) | 0.965 (inactive) | 1.01 (inactive) | 0.899 (inactive) |
| Cc1ncc([N+](=O)[O-])n1C [Dimetridazole] (20 µM) | 0.0144 | 1.02 | 0.995 | 0.811 | 0.868 (inactive) | 0.0153 (active) | 0.218 (active) | 1.05 (inactive) | 1.01 (inactive) | 1.07 (inactive) | 1.01 (inactive) | 0.218 (active) |
| CCCCNc1ccc(C(=O)OCCOCCOCCOCCOCCOCCOCCOCCOCCOC)cc1 [Benzonatate] (20 µM) | 0.953 | 1.03 | 1.04 | 0.922 | 0.929 (inactive) | 0.96 (inactive) | 0.971 (inactive) | 1 (inactive) | 0.995 (inactive) | 1.04 (inactive) | 1.01 (inactive) | 0.936 (inactive) |
| CC1=C(/C=C/C(C)=C/C=C/C(C)=C/C(=O)O)C(C)(C)CCC1 [Retinoic acid] (20 µM) | 1.05 | 0.973 | 1.1 | 1.04 | 0.947 (inactive) | 1.03 (inactive) | 1.03 (inactive) | 1.01 (inactive) | 1.02 (inactive) | 0.989 (inactive) | 1.01 (inactive) | 0.997 (inactive) |
| CN1Cc2c(N)cccc2C(c2ccccc2)C1 (stereo not given) [Nomifensine maleate] (20 µM) | 1.07 | 0.982 | 1.01 | 1.1 | 0.994 (inactive) | 0.989 (inactive) | 1.04 (inactive) | 0.989 (inactive) | 1.01 (inactive) | 0.935 (inactive) | 1.02 (inactive) | 0.992 (inactive) |
| N/C(=N\C(=O)c1nc(Cl)c(N)nc1N)NCc1ccccc1 [Benzamil hydrochloride] (20 µM) | 0.787 | 0.962 | 0.958 | 0.861 | 0.932 (inactive) | 1.03 (inactive) | 0.961 (inactive) | 0.807 (inactive) | 0.965 (inactive) | 1.48 (inactive) | 0.991 (inactive) | 0.936 (inactive) |
| CC(C)[C@H](N)C(=O)OCCOCn1cnc2c(=O)nc(N)[nH]c21 [Valacyclovir hydrochloride] (20 µM) | 1.06 | 0.958 | 0.98 | 0.538 | 1.09 (inactive) | 0.989 (inactive) | 1.02 (inactive) | 0.954 (inactive) | 1.03 (inactive) | 0.987 (inactive) | 0.999 (inactive) | 0.997 (inactive) |
| CC(COc1ccccc1)NC(C)C(O)c1ccc(O)cc1 (stereo not given) [Isoxsuprine hydrochloride] (20 µM) | 1.07 | 1 | 1 | 1.01 | 0.819 (inactive) | 1.05 (inactive) | 0.977 (inactive) | 1.05 (inactive) | 1 (inactive) | 0.927 (inactive) | 1.03 (inactive) | 0.966 (inactive) |
| CC(=O)OCC(CCn1cnc2cnc(N)nc21)COC(C)=O [Famciclovir] (20 µM) | 0.805 | 1.06 | 0.981 | 0.993 | 1.15 (inactive) | 1.03 (inactive) | 1.05 (inactive) | 1.03 (inactive) | 1.01 (inactive) | 1.01 (inactive) | 0.979 (inactive) | 1.04 (inactive) |
| Clc1ccc(C(Cn2ccnc2)OCc2csc3c(Cl)cccc23)c(Cl)c1 (stereo not given) [Sertaconazole nitrate] (20 µM) | 0.896 | 1.1 | 0.993 | 0.501 | 0.978 (inactive) | 1.12 (inactive) | 0.435 (active) | 1.08 (inactive) | 0.954 (inactive) | 0.973 (inactive) | 1.03 (inactive) | 0.591 (inactive) |
| CCC(=O)O[C@]1(C(=O)SCF)[C@H](C)C[C@H]2[C@@H]3C[C@H](F)C4=CC(=O)C=C[C@]4(C)[C@@]3(F)[C@@H](O)C[C@@]21C [Fluticasone propionate] (20 µM) | 0.911 | 0.976 | 1.03 | 0.998 | 1.04 (inactive) | 0.989 (inactive) | 0.935 (inactive) | 0.994 (inactive) | 1.01 (inactive) | 0.995 (inactive) | 1.01 (inactive) | 0.931 (inactive) |
| CC1(C)S[C@@H]2[C@H](NC(=O)[C@H](C(=O)O)c3ccsc3)C(=O)N2[C@H]1C(=O)O [Ticarcillin sodium] (20 µM) | 0 | 1.22 | 1.02 | 0 | 1.04 (inactive) | 0.0277 (active) | 0.0454 (active) | 1.21 (inactive) | 1.02 (inactive) | 1.44 (active) | 0.996 (inactive) | 0.0536 (active) |
| Nc1nc(=O)c2nc(CNc3ccc(C(=O)N[C@@H](CCC(=O)O)C(=O)O)cc3)cnc2[nH]1 [Folic acid] (20 µM) | 0.939 | 1.08 | 0.988 | 0.783 | 0.93 (inactive) | 1.04 (inactive) | 0.955 (inactive) | 1.05 (inactive) | 0.997 (inactive) | 0.98 (inactive) | 1.01 (inactive) | 0.928 (inactive) |
| CN1CCC(=C2c3ccccc3C=Cc3ccccc32)CC1 [Cyproheptadine hydrochloride] (20 µM) | 0.683 | 1.01 | 0.98 | 1.15 | 1.03 (inactive) | 1.18 (inactive) | 0.98 (inactive) | 0.969 (inactive) | 0.996 (inactive) | 0.973 (inactive) | 0.999 (inactive) | 1 (inactive) |
| C#Cc1cccc(Nc2ncnc3cc(OCCOC)c(OCCOC)cc23)c1 [Erlotinib] (20 µM) | 0.903 | 0.969 | 1.01 | 0.842 | 1.05 (inactive) | 1 (inactive) | 1.02 (inactive) | 0.987 (inactive) | 1.04 (inactive) | 1.02 (inactive) | 1.01 (inactive) | 1.05 (inactive) |
| Nc1ccc(O)c(C(=O)O)c1 [Mesalamine] (20 µM) | 0.832 | 0.983 | 0.985 | 0.924 | 1.06 (inactive) | 1.02 (inactive) | 1.01 (inactive) | 0.957 (inactive) | 1.01 (inactive) | 0.97 (inactive) | 0.98 (inactive) | 1.04 (inactive) |
| C=C1/C(=C\C=C2/CCC[C@]3(C)[C@@H]([C@H](C)/C=C/[C@@H](O)C4CC4)CC[C@@H]23)C[C@@H](O)C[C@@H]1O [Calcipotriene] (20 µM) | 1.07 | 0.96 | 1.02 | 1.3 | 1.02 (inactive) | 0.952 (inactive) | 1.01 (inactive) | 1.01 (inactive) | 1.01 (inactive) | 0.969 (inactive) | 1 (inactive) | 0.981 (inactive) |
| CC(=O)O[C@H]1C[C@@]2(C)[C@@H](C[C@@H](O)[C@H]3[C@@]4(C)CC[C@@H](O)[C@@H](C)[C@@H]4CC[C@@]32C)/C1=C(\CCC=C(C)C)C(=O)O [Fusidic acid sodium salt] (20 µM) | 0.00767 | 1.02 | 1.09 | 0.122 | 0.846 (inactive) | 0.0208 (active) | 0.102 (active) | 0.913 (inactive) | 0.963 (inactive) | 1 (inactive) | 1.02 (inactive) | 0.106 (active) |
